Assay results: PubChem BioAssay AID1159580 (chemical genetic matrix, 2015)
In all, about 5,500 compounds went through this assay and about 2,000 (36%) were called active. Inconclusive results (about 18%) are left out. The list shows a part of the results. Values without a mark were called inactive. Cut-off read from the data, not from the text of the source: active = normalized growth mostly below about 0.91 (no sharp cut-off); inconclusive = no clear call, values can overlap the other calls; inactive = mostly above about 0.92.

Test: chemical genetic growth profiling, strain panel (AID 1159580);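 note: tested at 20 µM; growth read once vehicle control cultures reached saturation at 30 °C; 1 = growth at the plate median or of vehicle wells; lower values mean less growth of the strain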
Conditions: growth OD

CCC(C)(C)C(=O)O[C@H]1C[C@@H](C)C=C2C=C[C@H](C)[C@H](CC[C@@H]3C[C@@H](O)CC(=O)O3)[C@H]21
normalized growth (S. cerevisiae deletion strains, locus YJR075W, strain HOC1, stronger effect = lower value): 1
normalized growth (S. cerevisiae deletion strains, locus YKL009W, strain mrt4, stronger effect = lower value): 0.93
normalized growth (S. cerevisiae deletion strains, locus YKL068W, stronger effect = lower value): 1.03
normalized growth (S. cerevisiae deletion strains, locus YKL085W, strain MDH1 (second series), stronger effect = lower value): 1.02
normalized growth (S. cerevisiae deletion strains, locus YKL085W, strain MDH1, stronger effect = lower value): 1.02
normalized growth (S. cerevisiae deletion strains, locus YKL160W, strain elf1, stronger effect = lower value): 0.949
normalized growth (S. cerevisiae deletion strains, locus YKL190W, strain CNB1, stronger effect = lower value): 1.01
normalized growth (S. cerevisiae deletion strains, locus YKR001C, strain vps1, stronger effect = lower value): 1.01
normalized growth (S. cerevisiae deletion strains, locus YKR026C, strain gcn3, stronger effect = lower value): 1.01
normalized growth (S. cerevisiae deletion strains, locus YKR091W, strain srl3, stronger effect = lower value): 1.02
normalized growth (S. cerevisiae deletion strains, locus YLL001W, strain dnm1, stronger effect = lower value): 1
normalized growth (S. cerevisiae deletion strains, locus YLL026W, stronger effect = lower value): 0.981
normalized growth (S. cerevisiae deletion strains, locus YLL041C, strain sdh2, stronger effect = lower value): 1.01
normalized growth (S. cerevisiae deletion strains, locus YLR027C, strain aat2, stronger effect = lower value): 0.976
normalized growth (S. cerevisiae deletion strains, locus YLR039C, strain RIC1, stronger effect = lower value): 1.1
normalized growth (S. cerevisiae deletion strains, locus YLR058C, strain SHM2, stronger effect = lower value): 1.02
normalized growth (S. cerevisiae deletion strains, locus YLR102C, strain apc9, stronger effect = lower value): 1.04
normalized growth (S. cerevisiae deletion strains, locus YLR113W, strain HOG1, stronger effect = lower value): 1.04
normalized growth (S. cerevisiae deletion strains, locus YLR221C, strain rsa3, stronger effect = lower value): 0.909
normalized growth (S. cerevisiae deletion strains, locus YLR258W, strain gsy2, stronger effect = lower value): 0.927
normalized growth (S. cerevisiae deletion strains, locus YLR262C, strain YPT6 (second series), stronger effect = lower value): 1.05
normalized growth (S. cerevisiae deletion strains, locus YLR262C, strain YPT6, stronger effect = lower value): 0.58
normalized growth (S. cerevisiae deletion strains, locus YLR268W, strain sec22, stronger effect = lower value): 0.993
normalized growth (S. cerevisiae deletion strains, locus YLR320W, strain mms22, stronger effect = lower value): 0.855 (active)
normalized growth (S. cerevisiae deletion strains, locus YLR330W, strain CHS5, stronger effect = lower value): 1
normalized growth (S. cerevisiae deletion strains, locus YLR342W, strain FKS1 (second series), stronger effect = lower value): 1.01
normalized growth (S. cerevisiae deletion strains, locus YLR342W, strain FKS1, stronger effect = lower value): 1
normalized growth (S. cerevisiae deletion strains, locus YLR357W, strain rsc2, stronger effect = lower value): 1.01
normalized growth (S. cerevisiae deletion strains, locus YLR370C, strain arc18, stronger effect = lower value): 1.01
normalized growth (S. cerevisiae deletion strains, locus YLR371W, strain rom2, stronger effect = lower value): 1.04
normalized growth (S. cerevisiae deletion strains, locus YLR384C, strain iki3, stronger effect = lower value): 0.978
normalized growth (S. cerevisiae deletion strains, locus YLR418C, strain cdc73, stronger effect = lower value): 0.856
normalized growth (S. cerevisiae deletion strains, locus YML016C, strain PPZ1, stronger effect = lower value): 1.02
normalized growth (S. cerevisiae deletion strains, locus YML032C, strain rad52, stronger effect = lower value): 1.02
normalized growth (S. cerevisiae deletion strains, locus YML120C, strain ndi1, stronger effect = lower value): 0.987
normalized growth (S. cerevisiae deletion strains, locus YML124C, strain tub3, stronger effect = lower value): 1.04
normalized growth (S. cerevisiae deletion strains, locus YMR058W, strain fet3, stronger effect = lower value): 0.977
normalized growth (S. cerevisiae deletion strains, locus YMR078C, strain ctf18, stronger effect = lower value): 1.04
normalized growth (S. cerevisiae deletion strains, locus YMR125W, strain sto1, stronger effect = lower value): 0.97
normalized growth (S. cerevisiae deletion strains, locus YMR129W, stronger effect = lower value): 1.02
normalized growth (S. cerevisiae deletion strains, locus YMR205C, strain PFK2, stronger effect = lower value): 0.978
normalized growth (S. cerevisiae deletion strains, locus YMR223W, strain ubp8, stronger effect = lower value): 0.991
normalized growth (S. cerevisiae deletion strains, locus YMR231W, strain pep5, stronger effect = lower value): 1
normalized growth (S. cerevisiae deletion strains, locus YMR263W, strain SAP30, stronger effect = lower value): 0.99
normalized growth (S. cerevisiae deletion strains, locus YMR307W, strain GAS1, stronger effect = lower value): 0.554 (active)
normalized growth (S. cerevisiae deletion strains, locus YNL067W, strain RPL9B, stronger effect = lower value): 0.998
normalized growth (S. cerevisiae deletion strains, locus YNL071W, strain lat1, stronger effect = lower value): 0.834 (active)
normalized growth (S. cerevisiae deletion strains, locus YNL128W, strain TEP1, stronger effect = lower value): 0.979
normalized growth (S. cerevisiae deletion strains, locus YNL153C, strain GIM3, stronger effect = lower value): 0.986
normalized growth (S. cerevisiae deletion strains, locus YNL183C, strain NPR1, stronger effect = lower value): 0.897
normalized growth (S. cerevisiae deletion strains, locus YNL209W, strain ssb2, stronger effect = lower value): 0.88 (active)
normalized growth (S. cerevisiae deletion strains, locus YNL233W, strain BNI4, stronger effect = lower value): 0.947
normalized growth (S. cerevisiae deletion strains, locus YNL248C, strain rpa49, stronger effect = lower value): 0.932
normalized growth (S. cerevisiae deletion strains, locus YNL250W, strain rad50, stronger effect = lower value): 0.988
normalized growth (S. cerevisiae deletion strains, locus YNL271C, strain bni1, stronger effect = lower value): 1.01
normalized growth (S. cerevisiae deletion strains, locus YNL298W, strain CLA4, stronger effect = lower value): 1.03
normalized growth (S. cerevisiae deletion strains, locus YNL307C, strain MCK1, stronger effect = lower value): 0.942
normalized growth (S. cerevisiae deletion strains, locus YNL322C, strain KRE1 (second series), stronger effect = lower value): 1.07
normalized growth (S. cerevisiae deletion strains, locus YNL322C, strain KRE1, stronger effect = lower value): 1.01
normalized growth (S. cerevisiae deletion strains, locus YNR049C, strain mso1, stronger effect = lower value): 1.02
normalized growth (S. cerevisiae deletion strains, locus YNR052C, strain pop2, stronger effect = lower value): 0.911 (active)
normalized growth (S. cerevisiae deletion strains, locus YOL006C, strain TOP1, stronger effect = lower value): 0.909
normalized growth (S. cerevisiae deletion strains, locus YOL012C, strain htz1): 1.29
normalized growth (S. cerevisiae deletion strains, locus YOL147C, strain pex11, stronger effect = lower value): 1.04
normalized growth (S. cerevisiae deletion strains, locus YOR001W, strain rrp6, stronger effect = lower value): 1.01
normalized growth (S. cerevisiae deletion strains, locus YOR061W, strain CKA2, stronger effect = lower value): 1.01
normalized growth (S. cerevisiae deletion strains, locus YOR069W, strain VPS5, stronger effect = lower value): 0.998
normalized growth (S. cerevisiae deletion strains, locus YOR070C, strain gyp1, stronger effect = lower value): 0.845 (active)
normalized growth (S. cerevisiae deletion strains, locus YOR080W, strain dia2, stronger effect = lower value): 0.971
normalized growth (S. cerevisiae deletion strains, locus YOR083W, strain WHI5, stronger effect = lower value): 0.981
normalized growth (S. cerevisiae deletion strains, locus YOR106W, strain vam3, stronger effect = lower value): 0.931
normalized growth (S. cerevisiae deletion strains, locus YOR136W, strain idh2, stronger effect = lower value): 1.01
normalized growth (S. cerevisiae deletion strains, locus YOR144C, strain elg1, stronger effect = lower value): 1.03
normalized growth (S. cerevisiae deletion strains, locus YOR184W, strain ser1, stronger effect = lower value): 0.944
normalized growth (S. cerevisiae deletion strains, locus YOR231W, strain MKK1, stronger effect = lower value): 0.956
normalized growth (S. cerevisiae deletion strains, locus YOR265W, strain rbl2, stronger effect = lower value): 0.922 (active)
normalized growth (S. cerevisiae deletion strains, locus YOR270C, strain vph1, stronger effect = lower value): 0.57 (active)
normalized growth (S. cerevisiae deletion strains, locus YOR290C, strain snf2, stronger effect = lower value): 0.991
normalized growth (S. cerevisiae deletion strains, locus YOR316C, strain cot1, stronger effect = lower value): 1.03
normalized growth (S. cerevisiae deletion strains, locus YPL051W, strain arl3, stronger effect = lower value): 0.946
normalized growth (S. cerevisiae deletion strains, locus YPL055C, strain LGE1, stronger effect = lower value): 0.926
normalized growth (S. cerevisiae deletion strains, locus YPL078C, strain atp4, stronger effect = lower value): 0.983
normalized growth (S. cerevisiae deletion strains, locus YPL106C, strain sse1, stronger effect = lower value): 1.15 [resistant] (active)
normalized growth (S. cerevisiae deletion strains, locus YPL240C, strain hsp82, stronger effect = lower value): 0.997
normalized growth (S. cerevisiae deletion strains, locus YPL241C, strain CIN2, stronger effect = lower value): 1
normalized growth (S. cerevisiae deletion strains, locus YPL256C, strain CLN2, stronger effect = lower value): 1.02
normalized growth (S. cerevisiae deletion strains, locus YPR119W, strain clb2, stronger effect = lower value): 1.04
normalized growth (S. cerevisiae deletion strains, locus YPR141C, strain kar3, stronger effect = lower value): 1.02
normalized growth (S. cerevisiae deletion strains, locus YPR163C, strain tif3, stronger effect = lower value): 1.01
normalized growth (S. cerevisiae deletion strains, locus YPR167C, strain met16, stronger effect = lower value): 1.03
normalized growth (S. cerevisiae deletion strains, strain wtn01, stronger effect = lower value): 1.03
normalized growth (S. cerevisiae strains, strain wild type, stronger effect = lower value): 0.997
